The values that follow come from PubChem BioAssay (NCI).

The panel holds about 83,000 compounds, 20% with a hit somewhere; the sample as a whole holds those more often.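 Plates (96-well) were seeded with cells, treated with compound at one concentration, and incubated for 48 hours before percent growth was determined.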 Unmarked numbers belong to inactive results. The source made the active and inactive calls. Rule for the calls: active = growth percent below 10; inactive = the rest.

Common to all, as to assay: NCI-60 one-dose screen, 48 h (100 = growth as untreated, 0 = no growth, -100 = all killed)
In test [1] the test system is SK-MEL-2 melanoma. The settings on record: 10 µM.
Test [2] relates to EKVX NSCLC. The following applies: 10 µM unless noted.
The subject of test [3] is SN12C renal. The following applies: 10 µM unless noted.
In test [4] the test system is UO-31 renal. The settings on record: 10 µM unless noted.
Test [5] deals with TK-10 renal. The settings on record: 10 µM unless noted.
Test [6] relates to ACHN renal. The following applies: 10 µM unless noted.
The test system of test [7] is CCRF-CEM leukemia. The settings on record: 10 µM unless noted.
Test [8] relates to MOLT-4 leukemia. The following applies: 10 µM unless noted.
Test [9] has as its system SR leukemia. The following applies: 10 µM unless noted.
Test [10] has as its system RPMI-8226 leukemia. The following applies: 10 µM unless noted.
The subject of test [11] is OVCAR-8 ovarian. The following applies: 10 µM unless noted.
In test [12] the test system is OVCAR-5 ovarian. The settings on record: 10 µM unless noted.
Test [13] relates to OVCAR-4 ovarian. The settings on record: 10 µM unless noted.
Test [14] relates to SK-OV-3 ovarian. The following applies: 10 µM unless noted.
Test [15] deals with IGROV1 ovarian. The settings on record: 10 µM unless noted.
The subject of test [16] is OVCAR-3 ovarian. The settings on record: 10 µM unless noted.
The subject of test [17] is HS 578T breast. The settings on record: 10 µM.
The test system of test [18] is NCI/ADR-RES ovarian. The settings on record: 10 µM unless noted.
Test [19] concerns A498 renal. The following applies: 10 µM unless noted.

Take `N#CC(C#N)=NO`: the growth in test [1] is 100%; in test [2] it was 92.4%; in test [3], 106%; in [4] it was 98.6%; in [5], 93.9%; in test [6] it was 98.4%. The growth in test [7] was 87%; in test [8], 99.8%; in test [9] it was 97.1%; in test [10], 101%; in test [11] it was 103%; in test [12] it was 104%. Moreover, the growth is 113% in test [13]; 89.1% in test [14]; 101% in test [15]; 111% in [16]; 99.6% in test [17]; 100% in test [18].

Consider `CC(C)=CCc1cc2c(cc1O)C1=C(C(=O)C3=C(NCCS3(=O)=O)C1=O)C(C=C(C)C)O2` (stereo not drawn), for which the growth in [1] is 19.3%; in test [2] it was 48.6%; in [3], -43.3% (active); in test [4], 41.6%; in [5], 122%; in test [6], 62.4%. The growth is 94.9% in test [19]; -22.3% (active) in test [8]; 6.83% (active) in [9]; 43.3% in test [10]; 13.4% in test [11]; 154% in test [12]. Moreover, the growth in test [13] was 32.9%; in test [14], 69.3%; in [15], 1.26% (active); in [16], -0.915% (active); in test [17], 73.5%; in [18], 86.6%.

On to `O=C(Cc1ccccc1)Nc1nnc(NC2CCN(c3nnc(NC(=O)Cc4ccccc4)s3)CC2)s1`, for which the growth in [1] is 122%; in [2], 90.2%; in [3] it was 86%; in test [4], 74.4%; in test [5], 110%; in [19], 43.8%. Besides, the growth in [7] is 72.4%; in test [8] it was 91.3%; in [9] it was 84.9%; in test [11], 95.2%; in [12], 94.3%; in test [13], 98.8%. For the same molecule, the growth is 84% in test [14]; 84.8% in test [15]; 94.4% in test [16]; 78.6% in test [17]; 98.4% in test [18].

`CN1CCN(Cc2ccc(NC(=O)c3[nH]ncc3Nc3ncnc4sc5c(c34)CCCC5)cc2)CC1`: the growth in test [1] is -53.7% (active); in [2] it was -71.2% (active); in test [3] it was -44.2% (active); in test [4], -82.9% (active); in [5], -96.6% (active); in [6] it was -100% (active). Further, the growth in test [19] was -60.5% (active); in [8] it was -62.5% (active); in [9] it was -54.3% (active); in test [10], -32.1% (active); in test [11], -39.6% (active); in [12], -86.8% (active). Moreover, the growth is -41.4% (active) in test [13]; -5.01% (active) in test [14]; -60.9% (active) in test [15]; -83.8% (active) in [16]; -32.5% (active) in test [17]; -61.7% (active) in [18].

For the molecule `Oc1ccc(/C=N/Nc2nnc(N/N=C/c3ccc(O)cc3O)c3ccccc23)c(O)c1`, the growth in test [1] is -58% (active); in test [2], -18.4% (active); in test [3], -28% (active); in test [4], 0% (active); in [5], 10.5%; in [6], -3.24% (active). In addition, the growth in [19] was -61.1% (active); in [7], -51.4% (active); in test [8] it was -26.9% (active); in test [9], -26.1% (active); in test [11] it was -60% (active); in [12] it was 1.16% (active). Besides, the growth was -9.22% (active) in test [13]; -15.4% (active) in [14]; -2.51% (active) in [15]; -34.1% (active) in test [16]; -76.8% (active) in [17]; -11.1% (active) in [18].

For `O=C(Nc1ccc(C2=NCCCN2)cc1)c1ccc(C(=O)Nc2ccc(C3=NCCCN3)cc2)nc1`, the growth is 109% in test [1]; 96% in [2]; 99.8% in test [3]; 82.6% in test [4]; 122% in test [5]; 107% in test [6]. In addition, the growth is 127% in test [19]; 107% in test [7]; 85.8% in [8]; 85.2% in [9]; 112% in [11]; 95.1% in [12]. The growth was 102% in test [13]; 106% in test [14]; 107% in [15]; 101% in test [16]; -26.5% (active) in [17]; 102% in test [18].

As for `COC(=O)c1[nH]cnc1/N=N/N(C)CCO`, the growth in [1] is 108%; in test [2], 97.9%; in test [3], 102%; in [4], 84.9%; in test [5] it was 129%; in [19] it was 121%. For the same molecule, the growth is 102% in [7]; 85.8% in [8]; 75.4% in [9]; 109% in test [11]; 92.9% in [12]; 105% in test [13]. Further, the growth in test [14] was 98.3%; in [15], 109%; in test [16], 99%; in test [17], -26.7% (active); in test [18], 95.9%.

As to `Cc1cc(N(CCNc2ccnc3cc(Cl)ccc23)Cc2ccc3c(c2)OCO3)nc(N2CCN(C)CC2)n1`, the growth in [1] is -57.5% (active); in test [2], 73.4%; in test [3], 60.7%; in test [4], 2.58% (active); in test [5], -24.9% (active); in test [6], -20.6% (active). Besides, the growth in [7] is -11.8% (active); in test [8] it was 0.0794% (active); in test [9], -33.4% (active); in test [10], -42.3% (active); in test [11] it was 20.3%; in test [12], 97.2%. The growth in test [13] is 36%; in test [14], 67.4%; in test [15], 51.7%; in test [16], 26.5%; in test [17], 34.4%.

As for `CC(=Nc1ccccc1)C1=C(O)C(Cc2ccc(O)cc2)NC1=O` (stereo not drawn), the growth in test [1] is 42.2%; in [2] it was 20.4%; in test [3], 43.5%; in test [4] it was 42.3%; in test [5], 68.2%; in test [6] it was 33.2%. Further, the growth is -25.6% (active) in [19]; -3.04% (active) in [8]; -9.58% (active) in [9]; -53.5% (active) in [11]; 32.1% in [12]; 36.6% in test [13]. For the same molecule, the growth in test [14] was 23%; in [15] it was 17.8%; in [16], -63.2% (active); in test [17], -27.2% (active); in test [18], -13.4% (active).
